This note sets out measurements from PubChem BioAssay (NCATS).

Test [1] can be described thus: P-glycoprotein substrates identified in KB-8-5-11 adenocarcinoma cell line, qHTS therapeutic library screen (AID 1346987). Note: nearly all actives have a fitted effect of over 65% in size. In outline: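 In this qHTS, P-gp-rich KB-8-5-11 cells received library compounds across a concentration range. Viability was quantified by luminescence after 72 h at 37 degree C.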
On the technique in general: In qHTS, concentration-response curves come from the screen itself.

Test [2] can be described thus: NS1 protein of Zika virus - qHTS assay to identify small molecule inhibitors in human HEK 293 cells (AID 1347053). Note: nearly all actives have a fitted effect of over 55% in size. Note: potency is the fitted concentration of half-maximal effect. In outline:
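Read-out is a two-antibody TR-FRET for ZIKV NS1, normalized between uninfected cells and infected cells. Compound added 1 h before MR766 infection at MOI 0.5; human HEK 293 cells incubated 24 h, 37 C.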

Test [3] can be described thus: qHTS for Inhibitors of the Functional Ribonucleoprotein Complex (vRNP) of Lassa (LASV) Arenavirus: LASV Primary Screen - GLuc reporter signal (AID 1347082; calls by dose curve; tested in HEK293 reporter line; note: series mostly up to about 57 µM; nearly all actives have a fitted effect of over 60% in size).
A short description of test [4]: qHTS for Inhibitors of the Functional Ribonucleoprotein Complex (vRNP) of Lassa (LASV) Arenavirus: Viability assay - alamar blue signal for LASV Primary Screen (AID 1347083; calls by dose curve; tested in HEK293 reporter line; note: series mostly up to about 57 µM; nearly all actives have a fitted effect of over 80% in size).
A short description of test [5]: qHTS for Inhibitors of the Functional Ribonucleoprotein Complex (vRNP) of Lymphocytic Choriomeningitis Arenaviruses (LCMV): Viability assay - alamar blue signal for LCMV Primary Screen (AID 1347085; calls by dose curve; tested in HEK293 reporter line; note: nearly all actives have a fitted effect of over 80% in size; note: potency is the fitted concentration of half-maximal effect).
Test [6] deals with Nucleoprotein (Lymphocytic choriomeningitis virus (strain Armstrong)) (UniProt P09992). The experiment in a line: qHTS for Inhibitors of the Functional Ribonucleoprotein Complex (vRNP) of Lymphocytic Choriomeningitis Arenaviruses (LCMV): LCMV Primary Screen - GLuc reporter signal (AID 1347086; calls by dose curve; note: series mostly up to about 57 µM; nearly all actives have a fitted effect of over 70% in size).
A short description of test [7]: qHTS of pediatric cancer cell lines to identify multiple opportunities for drug repurposing: Primary screen for TC32 cells (AID 1347089). Note: nearly all actives have a fitted effect of over 60% in size. In outline:
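In the primary qHTS, MIPE compounds were tested at 11 concentrations (0.78 nM to 46 µM) and NPC compounds at 8 (0.59 nM to 46 µM) on TC32 cells for 48 h. CellTiter-Glo luminescence gave viability.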

Test [8] is described as follows: qHTS of pediatric cancer cell lines to identify multiple opportunities for drug repurposing: Primary screen for DAOY cells (AID 1347090). Note: series mostly up to about 46 µM; nearly all actives have a fitted effect of over 55% in size. Put shortly: (§1)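 Cell viability, CellTiter-Glo luminescence; 500-1,000 cells/well, 8- or 11-point titration, 48 h compound exposure at 37 degrees C, 5% CO2. Controls: DMSO neutral, bortezomib 2.3 µM final as positive.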
Test [9] can be described thus: qHTS of pediatric cancer cell lines to identify multiple opportunities for drug repurposing: Primary screen for A673 cells (AID 1347092). Note: nearly all actives have a fitted effect of over 45% in size. Note: potency is the fitted concentration of half-maximal effect. Put shortly: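 48 h compound exposure, A673, 500-1,000 cells/well, 37 degrees C/5% CO2. MIPE: 11-point, 0.78 nM-46 µM; NPC: 8-point, 0.59 nM-46 µM (final). Readout CellTiter-Glo luminescence after 15 min RT.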
Test [10] in a line: qHTS of pediatric cancer cell lines to identify multiple opportunities for drug repurposing: Primary screen for SK-N-MC cells (AID 1347093). Note: potency is the fitted concentration of half-maximal effect. In outline: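 Metabolically active cells were quantified by ATP-dependent luminescence (CellTiter-Glo, 15 min at room temperature) following 48 h treatment. Cells had been plated at 500-1,000 per well and settled for 5 h beforehand.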
Test [11] concerns the target Atrial natriuretic peptide receptor 1 (Homo sapiens) (UniProt P16066). Put plainly: Natriuretic polypeptide receptor (hNpr1) antagonism - Pilot screen (AID 1347049; calls by dose curve;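 note: HEK293 cells with hNpr1 and GloSensor cGMP luciferase stimulated by 0.1 nM hNppA; agonist-evoked cGMP luminescence read 20 min after hNppA addition; series mostly up to about 58 µM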). In outline: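 Receptor antagonism read as cGMP-dependent luminescence in hNpr1/pGS-40F HEK293 cells: pre-read after 30 min compound exposure, post-read 20 min after hNppA agonist at 0.1 nM final, all at room temperature, protected from light; A-71915 titration as control.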

Test [12] concerns the target T1, Tyrosine-protein phosphatase non-receptor type substrate 1 (Homo sapiens) + Leukocyte surface antigen CD47 (Homo sapiens) (UniProt P78324+Q08722). The experiment in a line: CD47-SIRPalpha protein protein interaction - LANCE assay qHTS validation (AID 1347057; active = well fitted curve in the direction sought with a large enough effect in the signal ratio, with a control signal flat, not every such curve was filed as active; the % refers to the signal ratio; note: series mostly up to about 38 µM). In outline:
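Inhibition of soluble CD47/SIRPalpha ectodomain association by titrated compounds, measured as 665/615 nm time-resolved FRET ratio after sequential 30 min room-temperature incubations.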
Background: In TR-FRET formats the signal depends on donor and acceptor labels being close together.

In test [13] the target is T1, Tyrosine-protein phosphatase non-receptor type substrate 1 (Homo sapiens) + Leukocyte surface antigen CD47 (Homo sapiens). Put plainly: CD47-SIRPalpha protein protein interaction - HTRF assay qHTS validation (AID 1347058; active = well fitted curve in the direction sought with a large enough effect in the signal ratio, not every such curve was filed as active; the % refers to the signal ratio; note: series mostly up to about 38 µM). Put shortly:
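Soluble extracellular domains (6His-CD47, Avi-tag-biotinylated SIRPalpha) in PBS pH 7.4 with 0.05% IGEPAL CA-630. Compounds were preincubated 30 min at RT with CD47 and anti-His-Eu, then SIRPalpha and SAV-XL665 were added. TR-FRET 665/615 ratio.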

The target is the same in test [14]. The experiment in a line: CD47-SIRPalpha protein protein interaction - Alpha assay qHTS validation (AID 1347059).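 Note: bead proximity luminescence from CD47 binding SIRPalpha after compound preincubation with SIRPalpha.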 In outline:
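AlphaScreen signal between CD47-His (12.5 nM) and biotin-SIRPalpha (25 nM) soluble extracellular domains, bead-captured via Ni-NTA and streptavidin. Compounds, in 7-point titrations, met SIRPalpha 30 min before CD47; PBS pH 7.4 with 0.05% IGEPAL.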

The target in test [15] is Parathyroid hormone/parathyroid hormone-related peptide receptor (Homo sapiens) (UniProt Q03431). The experiment in a line: qHTS for PTHR1 Agonists: Optimization Screen against the NCGC LOPAC library (AID 1347079).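 Note: GloSensor cAMP luminescence in HEK-293 GP2 cells expressing human PTHR1 with IBMX.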 Put shortly:
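Signal increase flags agonism. GP2 cells, derived from HEK-293, express human PTHR1 and a GloSensor cAMP construct.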

The nature of test [16]: qHTS of pediatric cancer cell lines to identify multiple opportunities for drug repurposing: Primary screen for SJ-GBM2 cells (AID 1347091). Put shortly: as §1
Test [17] can be described thus: Natriuretic polypeptide receptor (hNpr1) antagonism - Pilot counterscreen GloSensor control cell line (AID 1347045; calls by dose curve; note: series mostly up to about 38 µM). In outline:
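HEK293 cGMP-sensor cells; 2% GloSensor reagent 2 h RT; LOPAC compounds in 1:5 titrations 30-50 min; 50 uM SNP 20 min; luminescence pre-read and post-read.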
On the technique in general: A counterscreen serves to expose hits that act by an unwanted route or on another target.

The target in test [18] is Atrial natriuretic peptide receptor 2 (Homo sapiens) (UniProt P20594). Put plainly: Natriuretic polypeptide receptor (hNpr2) antagonism - Pilot subtype selectivity assay (AID 1347050; calls by dose curve). Put shortly: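 Antagonist mode: compounds (LOPAC1280, seven 1:5 dilutions) added 30 min before 1 nM hNppC stimulation of hNpr2-HEK293 cGMP-sensor cells; luminescence read before and 20 min after agonist at ambient temperature.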

Records with an inconclusive call do not appear. Activity calls are given as the source filed them. Unless noted, calls come from the whole dose curve; as a rule, active = well fitted curve in the direction sought with a large enough effect; inconclusive = small, poorly fitted or top-dose-only effect, or another doubt; inactive = no such curve, though single readings can be large; an effect the other way counts as inactive or inconclusive.

T1 sequence (P78324 whole entry, looked up, the tested form may be a part): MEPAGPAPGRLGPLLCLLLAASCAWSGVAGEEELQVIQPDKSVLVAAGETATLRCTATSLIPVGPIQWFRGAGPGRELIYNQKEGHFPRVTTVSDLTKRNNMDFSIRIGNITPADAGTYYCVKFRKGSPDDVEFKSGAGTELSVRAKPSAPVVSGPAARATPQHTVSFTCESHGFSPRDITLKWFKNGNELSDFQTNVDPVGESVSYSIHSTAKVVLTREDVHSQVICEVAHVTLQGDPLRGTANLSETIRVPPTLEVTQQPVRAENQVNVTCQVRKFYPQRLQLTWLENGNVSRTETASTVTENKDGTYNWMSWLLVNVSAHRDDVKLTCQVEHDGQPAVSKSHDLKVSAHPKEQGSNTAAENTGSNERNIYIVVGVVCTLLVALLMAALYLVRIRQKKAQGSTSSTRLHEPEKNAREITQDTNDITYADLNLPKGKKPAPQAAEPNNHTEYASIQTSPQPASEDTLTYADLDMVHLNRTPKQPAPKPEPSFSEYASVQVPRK
T1 sequence (Q08722 whole entry, looked up, the tested form may be a part): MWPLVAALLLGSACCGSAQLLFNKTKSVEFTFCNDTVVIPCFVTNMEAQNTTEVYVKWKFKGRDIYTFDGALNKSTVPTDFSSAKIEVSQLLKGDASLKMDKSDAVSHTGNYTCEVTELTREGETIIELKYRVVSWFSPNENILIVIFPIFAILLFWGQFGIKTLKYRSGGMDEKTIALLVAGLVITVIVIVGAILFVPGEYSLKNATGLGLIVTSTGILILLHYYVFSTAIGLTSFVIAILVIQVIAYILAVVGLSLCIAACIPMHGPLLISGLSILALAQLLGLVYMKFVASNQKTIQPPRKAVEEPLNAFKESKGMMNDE
Nucleoprotein (Lymphocytic choriomeningitis virus (strain Armstrong)), sequence (P09992 whole entry, looked up): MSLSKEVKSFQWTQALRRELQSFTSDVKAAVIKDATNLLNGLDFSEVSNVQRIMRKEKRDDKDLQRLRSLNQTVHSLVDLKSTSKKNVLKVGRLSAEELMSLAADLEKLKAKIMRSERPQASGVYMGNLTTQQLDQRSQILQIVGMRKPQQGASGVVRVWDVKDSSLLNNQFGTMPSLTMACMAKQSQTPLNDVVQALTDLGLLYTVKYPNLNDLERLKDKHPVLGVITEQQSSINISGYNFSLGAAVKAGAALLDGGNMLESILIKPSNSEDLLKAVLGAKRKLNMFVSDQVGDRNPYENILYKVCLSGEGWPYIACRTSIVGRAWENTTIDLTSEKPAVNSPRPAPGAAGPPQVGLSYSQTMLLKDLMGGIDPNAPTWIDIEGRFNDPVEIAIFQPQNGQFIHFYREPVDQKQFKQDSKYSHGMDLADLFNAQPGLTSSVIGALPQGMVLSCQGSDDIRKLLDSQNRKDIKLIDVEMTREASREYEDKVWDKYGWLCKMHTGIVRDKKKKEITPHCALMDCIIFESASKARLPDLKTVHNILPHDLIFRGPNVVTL
Atrial natriuretic peptide receptor 1 (Homo sapiens), sequence (P16066 whole entry, looked up): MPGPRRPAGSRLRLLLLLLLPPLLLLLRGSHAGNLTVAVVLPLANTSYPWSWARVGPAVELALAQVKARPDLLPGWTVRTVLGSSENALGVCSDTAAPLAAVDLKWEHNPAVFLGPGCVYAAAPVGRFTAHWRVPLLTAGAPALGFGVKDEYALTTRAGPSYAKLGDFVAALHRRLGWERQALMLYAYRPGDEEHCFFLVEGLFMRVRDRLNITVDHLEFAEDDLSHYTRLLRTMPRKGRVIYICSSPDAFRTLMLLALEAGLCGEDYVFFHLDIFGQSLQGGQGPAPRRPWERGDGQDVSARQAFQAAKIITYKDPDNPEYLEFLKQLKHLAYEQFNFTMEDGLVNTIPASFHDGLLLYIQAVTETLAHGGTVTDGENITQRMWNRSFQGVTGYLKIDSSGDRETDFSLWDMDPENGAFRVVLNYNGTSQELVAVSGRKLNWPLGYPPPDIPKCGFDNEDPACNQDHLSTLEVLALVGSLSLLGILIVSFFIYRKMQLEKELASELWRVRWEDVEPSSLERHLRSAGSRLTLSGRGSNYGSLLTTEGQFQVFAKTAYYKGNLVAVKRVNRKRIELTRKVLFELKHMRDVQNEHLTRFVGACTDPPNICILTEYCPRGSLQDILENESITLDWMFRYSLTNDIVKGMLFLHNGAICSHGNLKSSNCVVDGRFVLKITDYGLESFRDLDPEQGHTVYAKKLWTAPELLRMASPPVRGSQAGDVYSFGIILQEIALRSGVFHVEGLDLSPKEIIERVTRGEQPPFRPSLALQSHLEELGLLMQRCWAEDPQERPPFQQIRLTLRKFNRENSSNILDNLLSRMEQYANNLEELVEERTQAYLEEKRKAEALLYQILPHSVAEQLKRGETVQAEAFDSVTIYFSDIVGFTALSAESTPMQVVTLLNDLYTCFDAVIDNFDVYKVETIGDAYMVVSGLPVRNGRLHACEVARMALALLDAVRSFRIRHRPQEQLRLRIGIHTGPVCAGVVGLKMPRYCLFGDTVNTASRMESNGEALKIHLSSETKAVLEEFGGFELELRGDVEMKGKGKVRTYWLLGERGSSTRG
Parathyroid hormone/parathyroid hormone-related peptide receptor (Homo sapiens), sequence (Q03431 whole entry, looked up): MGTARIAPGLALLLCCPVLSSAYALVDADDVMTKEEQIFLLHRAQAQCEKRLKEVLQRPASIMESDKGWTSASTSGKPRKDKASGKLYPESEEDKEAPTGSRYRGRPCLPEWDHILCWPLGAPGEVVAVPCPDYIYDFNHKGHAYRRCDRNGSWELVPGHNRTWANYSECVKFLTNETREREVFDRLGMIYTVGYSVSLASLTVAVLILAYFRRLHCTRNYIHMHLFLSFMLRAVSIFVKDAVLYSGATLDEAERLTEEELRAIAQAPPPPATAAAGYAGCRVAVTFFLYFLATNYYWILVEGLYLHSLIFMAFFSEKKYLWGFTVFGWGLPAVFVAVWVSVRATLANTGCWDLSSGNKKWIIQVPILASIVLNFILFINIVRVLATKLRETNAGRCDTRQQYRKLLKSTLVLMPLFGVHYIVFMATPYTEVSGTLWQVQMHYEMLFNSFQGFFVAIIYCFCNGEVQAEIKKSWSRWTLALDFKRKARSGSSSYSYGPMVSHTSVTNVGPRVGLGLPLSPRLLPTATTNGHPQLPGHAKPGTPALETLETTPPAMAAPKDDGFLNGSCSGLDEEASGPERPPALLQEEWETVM
Atrial natriuretic peptide receptor 2 (Homo sapiens), sequence (P20594 whole entry, looked up): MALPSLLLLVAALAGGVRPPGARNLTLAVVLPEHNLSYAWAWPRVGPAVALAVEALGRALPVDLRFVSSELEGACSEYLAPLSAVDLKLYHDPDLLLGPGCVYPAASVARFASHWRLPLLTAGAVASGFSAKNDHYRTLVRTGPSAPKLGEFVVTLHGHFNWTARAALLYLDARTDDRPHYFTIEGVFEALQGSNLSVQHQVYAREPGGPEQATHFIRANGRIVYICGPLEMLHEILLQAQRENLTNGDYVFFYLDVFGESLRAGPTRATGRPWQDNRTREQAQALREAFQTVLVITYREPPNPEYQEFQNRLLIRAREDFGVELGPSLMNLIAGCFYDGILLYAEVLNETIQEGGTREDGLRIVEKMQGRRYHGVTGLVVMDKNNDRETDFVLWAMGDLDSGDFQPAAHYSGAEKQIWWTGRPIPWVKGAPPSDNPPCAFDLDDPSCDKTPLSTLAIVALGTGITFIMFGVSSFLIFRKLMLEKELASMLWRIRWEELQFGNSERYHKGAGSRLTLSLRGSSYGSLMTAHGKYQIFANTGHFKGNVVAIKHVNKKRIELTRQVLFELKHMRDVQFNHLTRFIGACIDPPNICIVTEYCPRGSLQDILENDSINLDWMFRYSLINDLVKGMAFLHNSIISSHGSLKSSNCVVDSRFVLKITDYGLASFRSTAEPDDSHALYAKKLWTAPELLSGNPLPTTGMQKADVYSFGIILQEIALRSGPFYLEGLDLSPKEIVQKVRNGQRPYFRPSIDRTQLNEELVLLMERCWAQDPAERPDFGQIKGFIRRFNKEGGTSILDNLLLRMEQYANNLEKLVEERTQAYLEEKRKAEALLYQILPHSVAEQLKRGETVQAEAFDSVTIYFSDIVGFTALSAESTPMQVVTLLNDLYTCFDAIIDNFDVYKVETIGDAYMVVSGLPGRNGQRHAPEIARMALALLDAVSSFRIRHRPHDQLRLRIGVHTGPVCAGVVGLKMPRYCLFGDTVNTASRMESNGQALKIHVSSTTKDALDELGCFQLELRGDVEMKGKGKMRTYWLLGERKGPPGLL

For the compound `C#CCOC(C(=O)OCCN(C)C)(c1ccccc1)c1ccccc1`, the Potency entry in test [1], in test [2], in test [3], in [4], in test [5] and in [6] was “inactive” each time. Further, the Potency entry in [7], in [8], in [9] and in test [10] was “inactive” in each case.
In the case of `Clc1ccc(COC(Cn2ccnc2)c2ccc(Cl)cc2Cl)cc1` (stereo not drawn), the Potency entry in [2], in [3], in [4], in test [5], in test [6] and in [7] was “inactive” each time. Moreover, in [9], the Potency was 23.5 µM (active).
With `CNC(=O)N1N=C(c2ccc(N)cc2)c2cc3c(cc2CC1C)OCO3` (stereo not drawn), the Potency entry in [2] is “inactive”.
On to `O=c1[nH]c2ccccc2n1CCCN1CCC(n2c(=O)[nH]c3cc(Cl)ccc32)CC1`, for which the Potency entry in test [11], in [2], in [3], in test [4], in test [5] and in [6] was “inactive” in each case. The Potency result in test [7], in [8], in test [9] and in test [10] was “inactive” each time. Further, the result in [12], in test [13], in test [14] and in [15] was inactive.
As to `CN(C)CCN(C)CCc1ccc(Cl)c(Cl)c1`, the Potency entry in [1], in test [2], in test [7], in test [8], in [16] and in test [9] was “inactive” throughout. Further, in test [5], the Potency is 21.7 µM (active).
As for `C=C1CC[C@@]2(O)[C@H]3Cc4ccc(O)c5c4[C@@]2(CCN3CC2CC2)[C@H]1O5`, the Potency entry in test [1], in test [3], in test [4], in test [5], in test [6] and in test [7] was “inactive” throughout. In addition, the Potency result in test [8], in test [16], in test [9] and in test [10] was “inactive” throughout.
For the compound `CCN(CC)C(=O)N[C@@H]1C=C2c3cccc4[nH]cc(c34)C[C@@H]2N(C)C1`, the Potency entry in test [2], in test [3], in [4], in test [6], in [7] and in [8] was “inactive” in each case. Besides, the Potency entry in test [16], in test [9] and in [10] was “inactive” in each case.
Take `CN1C[C@H](CNC(=O)OCc2ccccc2)C[C@@H]2c3cccc4c3c(cn4C)C[C@H]21`: the Potency entry in [17], in test [11], in test [18], in test [2], in test [3] and in [4] was “inactive” throughout. Further, the Potency entry in test [5], in test [6], in test [7] and in test [8] was “inactive” throughout. For the same compound, the outcome in [12] and in [15] was inactive.
With `CC(C)CC(N(C)C)C1(c2ccc(Cl)cc2)CCC1` (stereo not drawn), the Potency result in test [1], in test [2], in [3], in [5], in test [6] and in test [7] was “inactive” throughout. The Potency entry in test [8], in test [9] and in test [10] was “inactive” throughout.
With `Clc1ccc(CCC(Cn2ccnc2)Sc2c(Cl)cccc2Cl)cc1` (stereo not drawn), the Potency in test [2] was 14.8 µM (active); in test [9], 23.5 µM (active); in test [10], 23.5 µM (active). For the same compound, the Potency result in test [3], in test [4], in [5], in [6], in test [7] and in test [8] was “inactive” in each case.
`CN1C(=S)CN=C(c2ccccc2)c2cc(Cl)ccc21`: the Potency result in test [2], in [3], in test [4], in [5], in test [6] and in [7] was “inactive” throughout. In addition, the Potency entry in test [8], in test [16], in test [9] and in [10] was “inactive” throughout.
